# Assay results as given in PubChem BioAssay (NCI).
# Where “and” joins values, the source holds several entries; their conditions need not be identical. Equal entries are not always repeated. Compounds without any hit were thinned out: in the full panel of roughly 83,000, 20% have a hit.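 Note: values are percent growth. 100 is the growth of untreated cells, values between 100 and 0 indicate rising inhibition; between -100 and 0 indicates cell death.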 Unmarked numbers belong to inactive results. Calls of active or inactive are those of the source. Rule for the calls: active = growth percent below 10; inactive = the rest.
# System: MDA-MB-468 breast
# Experiment: NCI-60 one-dose screen, 48 h (100 = growth as untreated, 0 = no growth, -100 = all killed)
# Conditions: 10 µM unless noted
row,Compound,growth
1,Cc1cccc2c3c(sc12)C(c1ccc(Cl)cc1)C(C#N)=C(N)O3 (centres undefined),17.3%
2,N=C(N)c1ccc(-c2ccc(-c3cccs3)o2)cc1,-40.5% (active)
3,O=C1OC(N(Cc2ccc(Cl)cc2)c2ccccc2)c2ccccc21 (centres undefined),104%
4,COc1ccc(/C=C/C(=O)c2cc3c(N)c(C(=O)Nc4ccccc4)sc3nc2C)cc1,15.3%
5,COc1nc2ccccc2cc1-c1nc2c(cnn2-c2ccc(Br)cc2)c(=O)[nH]1,5.52% (active)
6,COc1ccc(C)cc1OC,137%
7,CC(=O)Oc1ccc(CCN2C(=O)CSC2=S)cc1,-12.9% (active)
8,COC(=O)c1ccc(Cn2cnc3c(N)ncnc32)cc1,106%
9,CCCC/C(CC)=N\NS(=O)(=O)c1ccc([N+](=O)[O-])cc1,109%
10,COC1CC(N)C2OC(c3ccccc3)OCC2O1 (centres undefined),109%
11,Cc1ccc(C(=O)NN2C(=O)CSC2c2ccc(Cl)cc2)cn1 (centres undefined),110%
12,Fc1ccc(NCCS)cc1,106%
13,COc1cc(C2CC(c3ccc(Cl)cc3)=NN2c2ccc(Cl)cc2)cc(OC)c1OC (centres undefined),100%
14,COc1ccc2cc(C(=O)c3coc4ccc(O)cc34)ccc2c1,126%
15,COC(=O)C(C)Oc1ccc(OC#N)cc1 (centres undefined),99%
16,CC1=C(C)C(=O)C(Nc2cccc(C(F)(F)F)c2)=C(Br)C1=O,-61.4% (active)
17,CC(C)(C)OC(=O)N1CCC(O)[C@@H](O[Si](c2ccccc2)(c2ccccc2)C(C)(C)C)[C@H]1/C=C/c1ccccc1 (some centres undefined),15.2%
18,O=C(Nc1ccc(C(=O)O)c(O)c1)c1ccccc1,105% and 104%
19,Cc1nc(/N=C(N)/N=C(\N)c2cccc(Br)c2)sc1C,32.5%
20,CCOC(=O)Cc1cnc(N/N=C(\C)c2cc3ccccc3o2)s1,99.8%

row,Compound,growth
1,C=C1C(=O)O[C@H]2[C@H]1CC/C(COC(=O)NC1CCC(O)CC1)=C\CC[C@@]1(C)O[C@@H]21 (some centres undefined),37% and 31.7%
2,COc1ccc(CCNC=O)cc1OC,77.7%
3,CN(C)CCCn1c2c(c3ccc(N4CCNCC4)cc3c1=O)C(=O)c1ccccc1-2,-17.2% (active)
4,O=C(CSc1nc2ccc([N+](=O)[O-])cc2[nH]1)Nc1ccc(F)cc1,22.3%
5,CCN1CCN(c2nc(C)cc(N(CCNc3ccnc4cc(Cl)ccc34)Cc3ccc4c(c3)OCO4)n2)CC1,-65.3% (active)
6,CSc1oc(C)nc1[P+](c1ccccc1)(c1ccccc1)c1ccccc1,-4.41% (active)
7,COc1cccc(-c2nc3sccn3c2-c2ccnc(NCCCNS(=O)(=O)c3c(Cl)cccc3Cl)c2)c1,49.3%
8,COc1ccc(Nc2nc(N)nc3c2CCN(Cc2ccc(OC)cc2OC)C3=O)cc1,95.6%
9,CCCc1ccnc(NS(=O)(=O)c2ccc(N)cc2)n1,8.05% (active)
10,CCCC(CC)(C(=O)Nc1ccc2nc(C)cc(N)c2c1)C(=O)Nc1ccc2nc(C)cc(N)c2c1,87%
11,COc1ccc(N2C(=O)c3cc(OC)c(OC)cc3NC2SCc2ccccc2)cc1 (centres undefined),108%
12,CN(CCCCCCCCNc1ccnc2ccccc12)Cc1ccc(-c2ccc(-c3ccc(C#N)cc3)s2)cc1,-50.4% (active)
13,O=C(Nc1cnn2ccc(N3CCC[C@@H]3c3cc(F)ccc3F)nc12)N1CC[C@H](O)C1,88.7%
14,Cc1ccc(-c2nnc(SCc3ccc(O)c4ncccc34)o2)cc1,14.4%
15,O=C1Cc2cc(CCn3cncn3)c(Cl)cc2N1,35.1%
16,C=C1C(=O)O[C@H]2[C@H]1CC/C(COC(=O)NCc1ccc(Cn3c(=O)sn(CCCCl)c3=O)cc1)=C\CC[C@@]1(C)O[C@@H]21,-52% (active)
17,COc1ccc(/C(=C\c2cc(OC)c(OC)c(OC)c2)C(=O)N2CCCNCC2)cc1,98.1%
18,COc1cccc(-c2cn3nc(-c4cn(C)c5ccccc45)sc3n2)c1,103%
19,CCOC(=O)c1cc(-c2cccnc2)nc2c(Cl)cc(Cl)cc12,117%
